# Reference: the supplement of paper PMC6897291
# System: RIVA
# Experiment: growth inhibition by drug alone (1 - RLU/untreated control) (fraction); higher = stronger inhibition
# Conditions: 177Lu-lilotomab satetraxetan 0 ug/ml
# Description: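 RIVA (RI-1) ABC-DLBCL cells were pretreated or not for 18 h with 0.5 ug/ml 177Lu-lilotomab satetraxetan (600 MBq/mg), washed and seeded (3000 cells/well) on 384-well plates pre-printed with the Selleck Cambridge Cancer Compound library. Viability was read by RealTime-Glo luminescence on days 3-6 after seeding. Effect = 1 - RLU/mean RLU of the 48 untreated no-drug control wells per plate; Bliss score = (M-E)/(1-Fa).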
SMILES,"growth inhibition by drug alone (10 nM, time (day): 3)","growth inhibition by drug alone (10 nM, time (day): 4)","growth inhibition by drug alone (10 nM, time (day): 5)","growth inhibition by drug alone (10 nM, time (day): 6)","growth inhibition by drug alone (100 nM, time (day): 3)","growth inhibition by drug alone (100 nM, time (day): 4)","growth inhibition by drug alone (100 nM, time (day): 5)","growth inhibition by drug alone (100 nM, time (day): 6)"
CC(=O)Nc1ccc(OC[C@](C)(O)C(=O)Nc2ccc([N+](=O)[O-])c(C(F)(F)F)c2)cc1 [Andarine (GTX-007)],0.017,-0.0064,-0.271,-0.322,-0.229,-0.219,-0.21,-0.215
Cn1cc(C2=C(c3cn(C4CCN(Cc5ccccn5)CC4)c4ccccc34)C(=O)NC2=O)c2ccccc21,-0.161,-0.222,-0.236,-0.302,-0.273,-0.319,-0.329,-0.414
C[C@]12CCC(=O)C(O)=C1CC[C@@H]1[C@@H]2CC[C@]2(C)C(=O)CC[C@@H]12 [Formestane],-0.227,-0.249,-0.286,-0.391,-0.322,-0.306,-0.36,-0.445
CC[C@@H](C(=O)[C@@H](C)[C@@H](O)[C@H](C)[C@@H]1O[C@@H]([C@@H](CC)C(=O)O)CC[C@@H]1C)[C@H]1O[C@]2(C=C[C@@H](O)[C@]3(CC[C@@](C)([C@H]4CC[C@](O)(CC)[C@H](C)O4)O3)O2)[C@H](C)C[C@@H]1C [Salinomycin (Procoxacin)],0.136,0.0825,-0.0184,-0.226,0.144,0.126,0.0706,-0.0392
O=C(Oc1ccc([N+](=O)[O-])cc1)N1CCC(C(O)(c2ccc3c(c2)OCO3)c2ccc3c(c2)OCO3)CC1,0.0104,-0.0507,-0.0874,-0.233,-0.163,-0.136,-0.159,-0.226
